TEAD-YAP inh: TEAD-YAP interaction inhibition. HEK-TIYL cells, TEAD-Gal4/YAP UAS-luciferase luminescence. inhibition, % at 9.12 µM. actives 1.4% (n = 640,000); in the data active means inhibition above about 32%;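 further: 0% = median of test compound wells and 100% = reference inhibitor wells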
FBW7 activator: activators of human E3 ligase FBW7; Q969H0; AlphaScreen FBW7–phospho-cyclin E peptide binding, activator screen; normalized activity (activation), % at 26.1 µM; actives 0.13% (n = 650,000); AID 1259310; in the data active means normalized activity above about 1.9%;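 further: purified mutant Fbw7 with reduced substrate affinity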
GPR151 activ: activates the human receptor GPR151; Q8TDV0; PathHunter beta-arrestin GPR151 cells, luminescence; activation, % at 11.2 µM; actives 1% (n = 650,000); AID 1508602; in the data active means activation above about 4.9%;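 further: 0% = median of compound wells and 100% = cells with positive control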
MITF inh: human MITF inhibition, primary screen. actives 0.91% (n = 650,000). inhibition, % at 2.6 µM. AlphaScreen MITF homodimerization, bead proximity signal. AID 1259374; in the data active means inhibition above about 50%;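 further: 0% = vehicle wells with protein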
Target sequence (O75030 whole entry, looked up): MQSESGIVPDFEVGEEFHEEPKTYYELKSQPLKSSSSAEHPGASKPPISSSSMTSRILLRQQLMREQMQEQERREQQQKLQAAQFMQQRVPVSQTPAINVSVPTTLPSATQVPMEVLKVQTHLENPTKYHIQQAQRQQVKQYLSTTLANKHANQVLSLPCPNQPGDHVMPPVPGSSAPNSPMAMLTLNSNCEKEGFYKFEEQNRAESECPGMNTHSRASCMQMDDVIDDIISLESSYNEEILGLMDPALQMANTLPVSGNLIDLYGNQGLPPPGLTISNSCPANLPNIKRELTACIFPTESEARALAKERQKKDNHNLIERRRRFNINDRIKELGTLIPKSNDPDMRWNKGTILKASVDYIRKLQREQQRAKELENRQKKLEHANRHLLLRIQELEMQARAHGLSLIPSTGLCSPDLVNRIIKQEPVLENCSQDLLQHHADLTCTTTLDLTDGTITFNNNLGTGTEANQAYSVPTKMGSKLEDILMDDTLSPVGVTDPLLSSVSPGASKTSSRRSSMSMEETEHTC
The depositor's hits bear a star. A selection: hits, their analogues and other compounds. The true share with any hit is near 3.5%.

SMILES	TEAD-YAP inh	FBW7 activator	GPR151 activ	MITF inh
O=C(c1ccccc1-c1ccccc1)N1CCN(c2ccccn2)CC1	52.0*	0.0	-0.7	19.1
Cc1cc(C(=O)CO/N=C/c2ccco2)c(C)n1Cc1ccco1	53.0*	-0.1	4.4	-5.4
O=[N+]([O-])c1ccc(O)c(/C=N/Nc2ccc(Cl)nn2)c1	46.4*	-0.1	0.5	-11.1
COCCN(Cc1cc2cc3c(cc2nc1Cl)OCO3)C(=O)C1CC1	6.1	0.1	0.8	18.2
CCc1ccc(NC(=O)c2ccc(F)c(S(=O)(=O)N3CCN(c4ccc(C)cc4)C(C)C3)c2)cc1 (stereo not given)	21.3	-0.3	-1.8	9.3
CC(=O)Nc1ccc(C(=O)Nc2ccc(CC(=O)O)cc2)cc1	2.0	0.0	0.0	3.4
Cc1nc2ccccc2n1CC(O)COc1ccc(C(C)(C)C)cc1 (stereo not given)	47.4*	0.3	1.4	-4.4
c1ccc(-c2cc(N3CCN(c4ccccn4)CC3)nc(-c3ccccn3)n2)nc1	71.0*	-1.0	1.2	107.2*
Cc1cc(O)c(C=O)c2c1C(=O)Oc1c(COC(=O)/C=C/C(=O)O)c(O)c(C(=O)O)c(C)c1O2	5.2	-0.2	0.2	75.8*
CNC(=O)/C(C#N)=C/c1c(Oc2ccc(F)cc2)nc2c(C)cccn2c1=O	12.7	0.1	-2.9	8.1
CC(C)C[C@@H]1NC(=O)[C@H]2CN(C(=O)c3cccc(Cl)c3)CCN2C1=O	-8.7	-0.3	0.2	-8.4
O=C(Nc1cc(C(=O)N2CCCC2)ccc1N1CC2CC(C1)c1cccc(=O)n1C2)c1ccc(F)cc1 (stereo not given)	12.5	0.4	1.1	3.9
CCOC(=O)C1CCN(c2c(NCc3ccc(OC)cc3)c(=O)c2=O)CC1	57.8*	0.1	-0.1	-9.9
COC(=O)c1ccccc1OCCCOc1ccc(C)cc1OC	-12.0	0.5	-1.9	12.6
Cc1ccc(C(C)C)c(OCCN=Cc2c(O)n(C)c(=O)n(C)c2=O)c1	33.4*	-0.1	-0.6	0.9
Cc1ccc(/C=C/C2=NC(=C\c3ccc(F)cc3)/C(=O)O2)cc1	-11.1	0.0	0.5	5.3
COc1ccc(-c2cn3ccccc3n2)cc1F	54.7*	0.3	-8.4	8.6
Cc1nc(C)n(-c2ccc(Nc3nccc(-c4cccc(-n5cncn5)c4)n3)cc2)n1	44.5*	0.0	-0.2	9.2
Cc1ccc(C(C)C)c(OCC(=O)Nc2ccc(C(=O)Nc3cccc4ccccc34)cc2)c1	59.6*	0.0	0.8	12.3
CC(C)n1cnc2c(NC3CC3)nc(Nc3nccc4ccccc34)nc21	13.6	-0.1	2.2	5.7
CCCNC(=O)c1ccccc1NS(=O)(=O)c1ccc(C)c([N+](=O)[O-])c1	6.2	0.2	0.7	19.2
CCOc1ccc(C(=O)NC2CCS(=O)(=O)C2)cc1OCC (stereo not given)	4.7	0.0	1.2	4.8
O=C(Cc1cccs1)N1CCc2cc(S(=O)(=O)NC3CCCC3)ccc21	-11.7	0.0	-1.7	-0.7
CC(=O)c1c(C)[nH]c(C(=O)COC(=O)c2c(C)nn(-c3ccccc3)c2C)c1C	49.2*	0.2	2.6	22.4
CCCn1c(-c2ccccc2)c(CC)n2c3c(=O)n(C)c(=O)n(C)c3nc12	5.9	0.6	0.6	12.3
SMILES	TEAD-YAP inh	FBW7 activator	GPR151 activ	MITF inh
CNC(=O)c1ccccc1Nc1cc(Nc2ccc(N3CCOCC3)cc2C)ncc1C(F)(F)F	71.2*	-0.1	0.5	5.1
CCC(=O)N1CCC(CN=Cc2c(C)[nH]n(-c3ccc([N+](=O)[O-])cc3)c2=O)CC1	12.4	-0.1	-5.7	-6.5
N#Cc1ccsc1NC(=O)/C=C/c1ccccc1	63.5*	0.1	-11.5	-12.6
CN1CCN(C(CNC(=O)Nc2ccc(F)cc2)c2ccc3c(c2)CCN3C)CC1 (stereo not given)	0.6	-0.1	0.1	-0.5
Cc1ccccc1-c1nc(CSCC(=O)N2CCCC2)c(C)o1	56.0*	0.2	-0.6	-9.4
COc1ccc2c(C)nc(Nc3nc(C)cc(=O)[nH]3)nc2c1	38.9*	-0.4	0.2	0.2
COc1cccc(NS(=O)(=O)c2cc(C(=O)N3CCN(Cc4ccccc4)CC3)ccc2NCCc2ccc(OC)c(OC)c2)c1	52.1*	-0.1	-0.4	2.6
Cc1cc2nc(-c3cccc(NC(=S)NC(=O)c4ccco4)c3)oc2cc1C	47.5*	0.9	-1.4	9.6
CCn1c(CSCc2ccc(F)cc2)nnc1SCC(=O)Nc1nc(C)cs1	9.3	0.1	0.2	-11.1
O=c1oc2ccccc2cc1C1=Nn2c(nc3ccccc3c2=O)SC1	4.0	0.1	3.7	15.9
COc1ccccc1N1CCN(CCCNC(=O)Nc2ccc(Br)cc2)CC1	2.8	2.9*	-0.6	-12.1
COc1ccc2[nH]c3nc4cc(C)c(C)cc4nc3c2c1	42.7*	-0.1	0.3	-3.4
O=C(NC1CC1)c1ccc(-c2nc(NCCN3CCOCC3)c3ncn(-c4ccccc4)c3n2)cc1	67.2*	0.0	-0.5	-2.2
NC(=O)c1ccccc1Nc1cc(NC(=O)Cc2ccc(F)c(F)c2)ncc1C(F)(F)F	92.1*	0.2	1.0	8.9
